# Results: the supplement of paper PMC6555819
# Columns and labels:
# Assay in all cases: PBM binding z-score (relative to random genomic background probes); higher = stronger binding; sequences stand for … in GC…GCGATTGACAGCGTAGAATGAAGG
# [1] = test system: FXR:RXRa (NR concentration 270 nM, RXRa partner concentration 90 nM)
# Outline: (§1)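 Regression normalization was applied to scanned fluorescence from custom Agilent 4×180K protein-binding microarrays. Before scanning, arrays were incubated 1 h with ligand-free nuclear receptor dimers, and binding was detected with antibodies against each partner (one per run). Binding z-scores use the random background probes as reference.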
# [2] = test system: LXRa:RXRa (NR concentration 270 nM, RXRa partner concentration 90 nM)
# Outline: as §1
# [3] = test system: LXRa homodimer (NR concentration 270 nM)
# Outline: as §1
# [4] = test system: LXRb:RXRa (NR concentration 270 nM, RXRa partner concentration 90 nM)
# Outline: as §1
# [5] = test system: LXRb homodimer (NR concentration 270 nM)
# Outline: as §1
# [6] = test system: PPARa:RXRa (NR concentration 270 nM, RXRa partner concentration 90 nM)
# Outline: as §1
# [7] = test system: PPARg:RXRa (NR concentration 180 nM, RXRa partner concentration 90 nM)
# Outline: as §1
# [8] = test system: PPARg:RXRa 270nM:90nM, anti-RXR (NR concentration 270 nM, RXRa partner concentration 90 nM)
# Outline: as §1
# [9] = test system: PPARg:RXRa 30nM:10nM, anti-RXR (NR concentration 30 nM, RXRa partner concentration 10 nM)
# Outline: as §1
# [10] = test system: PPARg:RXRa 90nM:30nM, anti-RXR (NR concentration 90 nM, RXRa partner concentration 30 nM)
# Outline: as §1
# [11] = test system: PPARg:RXRa DBDmut IVT, anti-RXR (DBD mutation: RXRa K156A/R161A, NR concentration 270 nM, RXRa partner concentration 90 nM)
# Outline: as §1
# [12] = test system: PPARg:RXRa IVT, anti-PPARg (NR concentration 270 nM, RXRa partner concentration 90 nM)
# Outline: as §1
# [13] = test system: PPARg DBDmut:RXRa IVT, anti-PPARg (DBD mutation: PPARg1 K132A/R137A, NR concentration 270 nM, RXRa partner concentration 90 nM)
# Outline: as §1
# [14] = test system: PPARg DBDmut IVT, anti-PPARg (DBD mutation: PPARg1 K132A/R137A, NR concentration 270 nM)
# Outline: as §1
# [15] = test system: PPARg homodimer (NR concentration 180 nM)
# Outline: as §1
# [16] = test system: PXR:RXRa (NR concentration 270 nM, RXRa partner concentration 90 nM)
# Outline: as §1
# [17] = test system: PXR homodimer (NR concentration 270 nM)
# Outline: as §1
# [18] = test system: RARa:RXR (NR concentration 270 nM, RXRa partner concentration 90 nM)
# Outline: as §1
# [19] = test system: RARa homodimer (NR concentration 270 nM)
# Outline: as §1
# [20] = test system: RARb:RXRa (NR concentration 270 nM, RXRa partner concentration 90 nM)
# Outline: as §1
Sequence,PBM binding z-score [1],PBM binding z-score [2],PBM binding z-score [3],PBM binding z-score [4],PBM binding z-score [5],PBM binding z-score [6],PBM binding z-score [7],PBM binding z-score [8],PBM binding z-score [9],PBM binding z-score [10],PBM binding z-score [11],PBM binding z-score [12],PBM binding z-score [13],PBM binding z-score [14],PBM binding z-score [15],PBM binding z-score [16],PBM binding z-score [17],PBM binding z-score [18],PBM binding z-score [19],PBM binding z-score [20]
GGAACGACGGCATTCGAGTTGATAGCATGGCGAT,-0.557,-0.773,-0.583,-0.948,-1.04,-0.735,0.532,-0.612,-0.766,-0.917,-0.236,-0.897,-0.871,-0.489,-1.13,-0.589,-0.529,-0.766,-0.761,-1.24
TCATATAGGTAATGGTGAAAGTCGAACGATATGA,-0.32,0.417,-0.0652,0.263,-0.188,1.22,1.43,2.42,3.89,3.12,3.77,2.74,1.66,1.7,0.415,0.253,-0.311,0.342,0.0985,0.417
TCTATTAGTTGATTCGGGCAACCGAAACAGCGGA,0.597,0.339,0.411,0.655,0.739,0.742,-0.102,1.84,3.9,2.85,1.91,0.598,0.957,0.979,0.106,0.3,0.223,0.414,0.742,0.671
TCTGCTAAGTCAGTTGGTCAGCTAACGAGCTGCC,-0.309,-0.429,-0.729,-0.89,-0.474,-0.235,-1.04,0.263,1.09,0.712,0.523,0.0659,-0.684,-0.363,-1.05,-0.607,-0.707,-0.273,-1.36,0.0945
CCTACTGGGCCATCAGGTTATTGATATCAACGTT,0.0751,-0.156,0.178,0.293,-0.502,0.918,1.23,1.98,0.473,1.4,4.67,4.48,0.284,0.0128,0.249,-0.153,-0.0218,-0.124,0.0589,0.589
CGTCAAAGTTCAAGGTAACGTATCAGAAAGCAGC,5.57,5.5,2.87,3.2,1.15,4.61,4.11,5.03,1.86,3.65,1.16,2.03,0.808,-0.101,2.73,4.22,3.05,3.48,1.28,4.98
ACAGGCAGGTGAGTGAAGGTAACTCAGCTGGACG,0.139,-0.0924,-0.455,-0.499,-0.66,0.119,0.199,-0.206,-0.505,-0.636,0.549,0.264,-0.867,-0.655,-0.302,-0.384,-0.354,-0.019,-0.662,0.283
TCTTGTAGATCAGCAGGATAAGAAAGCTGGCCAA,-0.292,-0.433,-0.526,-0.411,-0.635,0.0173,-0.182,1.01,2.37,1.45,1.55,0.124,0.2,-0.242,-1.15,-0.413,-0.584,-0.151,-0.239,-0.505
CGTCAAAATTCAAGGTAACGTAACAGAAAGCAGC,0.068,-0.273,0.242,0.13,0.187,0.331,0.678,0.108,0.0221,0.028,0.000306,0.704,0.815,0.761,0.474,-0.0296,0.268,0.363,0.932,0.208
GCTATTAGTTGAAAGGGCAACGGAATGATTCTCG,0.364,0.524,0.225,0.73,-0.171,2.5,2.45,4.33,2.24,4.02,0.701,0.992,1.04,0.361,0.8,0.606,0.255,1.19,0.995,1.93
GATACAGGGTCAGCTAGAGGCCAGAGGATGGAAA,4.5,3.02,-0.423,2.39,-0.64,4.54,3.7,3.5,1.02,2.16,1.05,2.27,0.0573,-0.276,2.33,3.12,-0.127,4.59,0.2,4.17
TCATATCGGTAATACAGGTGAAAGTCGGCATCTA,0.812,0.733,0.448,0.822,0.305,1.58,0.895,2.79,3.92,3.03,2.51,1.96,1.47,0.852,1.2,0.46,0.585,0.605,1.17,0.527
TCGAGTAGGTTACCAATGGGGCATTCGGCTTTCT,-0.107,1.22,-0.464,0.357,-0.96,0.808,0.00688,0.931,0.855,0.717,3.25,2.7,-1.22,-1.07,0.209,-0.187,-0.566,0.111,-1.05,0.768
AATACAGGGTCACTAGCCCAGAGTAGGTACGAAT,5.41,4.89,1.13,3.8,0.946,5.41,5.91,5.2,2.09,4.01,2.81,4.3,1.88,0.703,2.29,2.92,0.113,3.64,1.11,4.08
GCATATAGGTAATACAAGGTGAAAGTACGATTGT,0.899,2.24,0.263,0.874,-0.16,1.82,1.98,1.86,0.776,1.17,3.58,3.44,1.47,0.563,0.701,0.648,0.0601,1.84,0.78,0.387
CGAACTAGGTCATCCGGGACAGTGAATACATTGA,4.46,2.66,0.565,2.05,0.166,5.08,8.08,6.28,3.97,5.8,8.35,8.45,3.68,1.68,1.84,1.8,0.618,2.4,0.0887,4.09
TAGCCTAGGGCATTGGGCCAGTATAGTACGCATC,-0.339,-0.336,-0.318,-0.673,-0.892,-0.0901,0.887,0.225,-0.369,-0.368,0.771,1.87,-0.149,-0.898,-1.01,-0.62,-0.779,-0.444,-1.17,1.08
CGTCCAAGGTCAGGGTCAGTGAAAGAGACTCGAA,6.11,3.93,-0.0372,3.66,0.128,5.11,4.59,4.52,1.28,2.98,2.17,3.09,0.335,-0.416,2.66,3.7,0.71,4.22,1.34,5.2
CGTCCAAGGTCAAGATCAGTGAAAGAGACTCGAA,6.95,4.97,0.248,3.85,0.6,5.63,4.78,5.2,1.46,3.58,3.03,3.31,0.858,0.353,2.49,3.3,0.349,3.99,1.69,5.14
ACGATTAGTTGAGACGAGGGCAACCGATAGGTTG,0.116,-0.256,-0.3,-0.292,-0.463,0.252,0.533,-0.0475,-0.114,-0.534,-0.118,0.112,0.232,-0.573,0.155,1.11,0.466,0.874,0.365,0.555
ATCGAAAGGCCGAAGGTGAGTATACCCACCCGAA,-0.216,-0.00303,-0.202,-0.349,-0.732,0.657,1.25,1.31,0.275,0.738,-0.869,0.122,-0.0521,-0.507,-0.197,-0.245,-0.678,0.273,-0.544,1.04
AGAATGAGGTTAAGATCAGGAAAACAGAATACAT,2.16,1.98,-0.0642,1.77,-0.122,3.76,2.48,2.46,1.03,1.72,2.5,2.67,1.33,0.813,0.0242,1.08,0.189,1.93,0.732,1.9
TCTGCTAGGTCAACGATGGTCATCTAATCTGCTA,3.5,3.34,0.105,2.03,0.0541,3.37,2.78,3.34,2.08,2.79,4.28,4.02,0.183,0.11,0.637,2.1,-0.415,2.56,-0.306,4.09
AGAATGAGCTTACCAAAGATCAGGGAAACGCTTG,-0.649,-0.433,-0.203,-0.523,-0.394,-0.401,0.53,0.206,0.32,-0.0483,-0.815,-0.433,-0.258,-0.198,-0.572,-0.428,-0.462,-0.0887,-0.255,-0.501
CCGACTGGGGCATAAGGTTACCAGAAGCCAGCCC,0.432,1.72,-0.288,0.864,-1.26,2,2.27,3.48,1.75,2.93,3.11,3.13,-1.29,-1.2,0.743,0.265,-0.64,1.84,-0.798,1.78
CCAGACAGGTGAAAGGTAACTTAGTCTGGTACGC,0.545,0.539,-0.368,0.935,-0.486,3.31,5.21,5.6,3.58,5.77,2.21,2.75,0.0771,-0.396,0.712,0.936,-0.035,1.59,0.346,1.15
AGTCAAAGTTCACTAGGTAACGAAAGATTCAGCT,5.29,5.15,2.87,3.05,0.803,4.94,7.8,6.56,3.66,5.74,2.71,5.36,0.953,1.35,2.81,3.8,2.41,2.8,1.47,4.54
TCAGACAGGTGAAGGTTACTCAGGTACGCAGTCG,1.24,3.55,0.607,2.38,0.0683,1.81,1.06,2.39,3.71,2.81,2.66,1.5,0.0117,0.759,1.02,1.38,0.43,1.55,0.589,1.83
CCTAGCAGCCCAATCTGGGTCACTCAAGGCTTGA,0.0445,0.132,-0.399,0.523,-0.695,2.93,1.6,1.71,-0.36,1.1,3.69,4.29,-0.334,-0.918,0.624,0.268,-0.803,1.12,-0.169,0.878
